# According to PubChem BioAssay (NCI):
# Where “and” joins values, the source holds several entries; their conditions need not be identical. Equal entries are not always repeated. About 83,000 compounds went through this panel and 20% of them were active in at least one assay; those are over-represented in the sample as a whole.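 Assay: single dose, 48 h. Readout: percent growth (0 = no net growth; negative = cell death). Active: <10.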 Calls of active or inactive are those of the source.
# System: MDA-MB-468 breast
# Assay: NCI-60 one-dose screen, 48 h (100 = growth as untreated, 0 = no growth, -100 = all killed)
# Conditions: 10 µM unless noted
row,Structure (SMILES),growth
1,CC(C)NCCCNC1=C(Cl)C(=O)c2ccccc2C1=O,34.6% (inactive)
2,COC(=O)/C(CCC=C(C)C)=C1\[C@@H](OC(C)=O)C[C@@]2(C)[C@H]1C/C(=N/O)[C@H]1[C@@]3(C)CC/C(=N\O)[C@@H](C)[C@@H]3CC[C@@]12C,96.8% (inactive)
3,Clc1ccc2[nH]cc(-c3cncn3CCc3ccccc3)c2c1,7.96% (active)
4,C=C(C)[C@@H]1CC[C@]2(C(=O)O)CC[C@]3(C)[C@H](CC[C@@H]4[C@@]5(C)C[C@@H](CC#Cc6ccc(Br)cc6)C(=O)C(C)(C)[C@@H]5CC[C@]43C)[C@@H]12,6.26% (active)
5,CC1(C)CC[C@]2(CN)CC[C@]3(C)C(=CC[C@@H]4[C@@]5(C)CCCNC(C)(C)[C@@H]5CC[C@]43C)[C@H]2C1,96.1% (inactive)
6,Cc1cc2nc(CN)[nH]c2cc1C,103% (inactive)
7,O=C(CCCCCC/C=C\c1csc(Br)n1)NO,84.9% (inactive)
8,CC[N+](C)(C)N,95.9% (inactive)
9,O=C(O)c1cn(C2CC2)c2cc(N3CCN(C(=O)Nc4nc(-c5ccc(Cl)cc5)cs4)CC3)c(F)cc2c1=O,9.76% (active)
10,C#CCn1cc(C=C2C(=O)N(C)C(=O)N(C)C2=O)c2cc(Cl)ccc21,103% (inactive)
11,O=C(CSc1nc(-c2ccccc2)cc(=O)[nH]1)Nc1nc(-c2ccccc2)cs1,96.6% (inactive)
12,CC(=O)CCS(=O)c1ccccc1 (stereo not given),104% (inactive)
13,CC1(C)OCC(COC(c2ccccc2)(c2ccccc2)c2ccccc2)O1 (stereo not given),109% (inactive)
14,COc1ccc(CCn2cncc2-c2c[nH]c3ccccc23)cc1,94.5% (inactive)
15,COc1ccc(/C=N/Nc2c3ccccc3nc3ccccc23)cc1,73.7% (inactive)
16,C=C1C(=O)C2CCC1C2 (stereo not given),110% (inactive)
17,COc1cc(NC2CCCCC2O)c2nc(-c3ccc(Cl)cc3)ccc2c1 (stereo not given),98.6% (inactive) and 62.5% (inactive)
18,COC1C(O)CC(OC2CC(OC3CC(O[C@@H]4C(=O)c5c(cc6cc(OC7CC(OC8CC(O)C(O)C(C)O8)C(O)C(C)O7)c(C)c(O)c6c5O)CC4[C@H](OC)C(=O)C(C)=O)OC(C)C3O)OC(C)C2O)OC1C (stereo not given in full),-64.7% (active)
19,O=C(Nc1ccncc1)C(=O)c1cn(S(=O)(=O)c2cccc(F)c2)c2ccccc12,12% (inactive)
20,Cc1cc(CC(C)CC(C)(C)C)n(O)c(=O)c1 (stereo not given) (tested in a mixture with another compound),-7.41% (active)

row,Structure (SMILES),growth
1,CC1(CO)CCCC12OCCO2 (stereo not given),102% (inactive)
2,CC(=O)Nc1nonc1-c1nc2ccccc2n1Cc1ccc(C(C)(C)C)cc1,86.8% (inactive)
3,COc1ncnc2c1cnn2C,106% (inactive)
4,C(=C\c1ccccc1)/CN1CCN(C(c2ccccc2)c2ccccc2)CC1,89.6% (inactive)
5,Cc1ccc2cccc([N+](=O)[O-])c2n1,107% (inactive) and 100% (inactive)
6,CCN(CC)CCOc1ccc(C(=C(C)c2ccc(Cl)cc2)c2ccc(OCCN(CC)CC)cc2)cc1,-81.6% (active)
7,COc1ccc(CCN2C(=O)CCC3=C2CCCC3=O)cc1OC,105% (inactive)
8,CN(C)C/C=C/C(=O)Nc1cc2c(Nc3cccc(Cl)c3F)ncnc2cc1OCCOC(F)F,-44.6% (active)
9,O=C1CCC(N2C(=O)c3ccc(NS(=O)(=O)c4ccccc4OC(F)(F)F)cc3C2=O)C(=O)N1 (stereo not given),10.1% (inactive)
10,C[C@@H]1O[C@@H](O[C@@H]2C[C@H](c3ccc4c(c3O)C(=O)C3=C(C4=O)[C@@]4(O)C(=O)C[C@](C)(O)C[C@@]4(O)C=C3)O[C@H](C)[C@H]2O)CC[C@@H]1O[C@H]1C[C@@H](O)[C@H](O)[C@@H](C)O1,106% (inactive)
11,O=S(=O)(NCCNc1cc(-c2cn(-c3ccccc3)nc2-c2cccc(O)c2)ccn1)c1cccc(F)c1,15.2% (inactive)
12,N#CC1=C2NCCCNc3oc(nc3C#N)Cc3ccccc3CC(=N1)O2,75.1% (inactive)
13,Cc1ccc(-c2csc(/N=C3\C(=O)Nc4ccccc43)n2)cc1,-12.5% (active)
14,CC1=NN(c2cccc(S(N)(=O)=O)c2)C(=O)C1,95.6% (inactive)
15,O=C(O)c1ccc(N=CC(=O)c2ccc(-c3ccccc3)cc2)cc1,83.5% (inactive)
16,Cc1csc(NC(=O)c2sc3nc(-c4cccs4)ccc3c2N)n1,82% (inactive)
17,CCCSc1nc2ccc(C)cc2cc1/C=[N+](\[O-])c1ccccc1,88.4% (inactive)
18,C#CCCCCCCC[C@@H]1OC(=O)[C@H]([C@@H](C)CC)NC(=O)[C@@H]([C@@H](C)CC)NC(=O)CC(=O)[C@@H]1C,101% (inactive)
19,O=C1NC(=O)/C(=C\c2ccncc2)N1,102% (inactive)
20,CCN(CC)c1ccc(/C=N\NC(=O)c2cccc(Nc3ccnc(C(F)(F)F)c3)c2)c(O)c1,24.6% (inactive)
